Most compounds without a hit are left out; they make up all but 9.2% or so of the library.
ELG1 genotoxic = induces genotoxicity in HEK293T cells with luciferase-tagged ELG1. HEK293T ELG1-luciferase reporter, luminescence, 16 h. Potency, µM (doses to about 46 µM), inactives show at the top dose activity change, positive = activation, usual class: activators. 1.3% of 330,000 active; further: % of control where 0% means no effect; nearly all actives have a fitted effect of over 60% in size
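After overnight (16 hr) compound treatment at 37 °C, ELG1-luciferase HEK293T cells were lysed with ONE-Glo; luminescence quantified 30 min later at room temperature.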
Rab9 promoter act = Rab9 promoter activation | Huh7 Rab9 promoter-luciferase reporter, luminescence, 24 h | Potency, µM (series often up to 9.22 µM), for inactives: top-dose activation, negative = inhibition, hits mostly activators | 2.8% of 320,000 active | AID 485297; further: % of control where 0% means no effect; nearly all actives have a fitted effect of over 60% in size
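Quantitative HTS format; Huh7 Rab9-luciferase reporter cells (1500/well) receive compound 2 h post-plating, incubate 24 h at 37 °C, then get luciferase reagent for 10 min before luminescence reading.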
NPC1 prom act = NPC1 promoter activation; Huh7 NPC1 promoter luciferase reporter, 24 h; Potency, µM (doses to about 9.22 µM), without a hit: at the top dose activation, hits mostly activators; 2.4% of 320,000 active; further: % of control where 0% means no effect; nearly all actives have a fitted effect of over 60% in size
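Luminescence from an NPC1 promoter-driven luciferase reporter in stably transfected Huh7 cells was measured after 24 h compound treatment at 37 °C, followed by 10 min ambient incubation with luciferase detection reagent.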
FLuc modulator = inhibits or activates purified firefly luciferase, miR-21 counter-screen; AID 588342; purified FLuc, Km substrates, luminescence inhibition; P08659; 6.9% of 360,000 active; Potency, µM (highest dose often 57.5 µM), for the others: top-dose activity change, negative = inhibition, hits mostly inhibitors;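 further: plate controls were vehicle for no effect and reference inhibitor for full effect; nearly all actives have a fitted effect of over 55% in size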
Target sequence (P08659 whole entry, looked up): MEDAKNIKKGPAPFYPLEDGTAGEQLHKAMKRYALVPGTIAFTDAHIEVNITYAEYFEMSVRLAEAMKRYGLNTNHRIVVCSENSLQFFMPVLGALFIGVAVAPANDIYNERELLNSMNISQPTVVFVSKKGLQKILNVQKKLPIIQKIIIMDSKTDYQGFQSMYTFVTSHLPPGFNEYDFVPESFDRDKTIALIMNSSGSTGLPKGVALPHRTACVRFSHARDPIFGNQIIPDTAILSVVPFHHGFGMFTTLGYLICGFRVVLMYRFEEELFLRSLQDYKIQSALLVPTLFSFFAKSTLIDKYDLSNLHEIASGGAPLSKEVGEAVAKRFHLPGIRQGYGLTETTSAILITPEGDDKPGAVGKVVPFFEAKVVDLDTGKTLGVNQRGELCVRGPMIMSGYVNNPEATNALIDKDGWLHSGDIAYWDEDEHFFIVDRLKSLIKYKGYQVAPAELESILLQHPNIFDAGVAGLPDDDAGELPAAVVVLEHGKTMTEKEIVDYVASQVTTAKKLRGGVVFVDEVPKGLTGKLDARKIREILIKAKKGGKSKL
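Purified P. pyralis luciferase (10nM final) with 10uM D-luciferin and 10uM ATP (Km levels) in 50mM Tris acetate pH 7.5, 10mM Mg acetate, 0.01% Tween-20, 0.05% BSA; qHTS 6-point titration, ~60 µM downward; luminescence read.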
SMN2 splice enh = SMN2 splice variant enhancement | HEK293 SMN2-luciferase splicing reporter, luminescence, 30-36 h | Potency, µM (top dose mostly 46.1 µM), for the others: top-dose activity change, positive = activation, most hits filed as activators | 2.8% of 210,000 active; further: % of control where 0% means no effect; nearly all actives have a fitted effect of over 55% in size
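qHTS luciferase splicing reporter: luminescence rises when SMN2 exon 7 is included in transfected HEK293 cells. Compound exposure lasted 30-36 h at 37C, with 4.5 mM final sodium butyrate as control, followed by a ONE-Glo read.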
ELG1 repair inh = inhibitors of ELG1-dependent DNA repair in HEK293T cells; Potency, µM (titrated, usually from 46.1 µM), inactives show at the highest dose activity change, negative = inhibition, hits mostly inhibitors; HEK293T ELG1-luciferase reporter, luminescence, 16 h; DNA damage induced by 5-fluorouridine; 2.3% of 330,000 active; further: on the % scale 0 is the no-effect control and ±100 the full control effect; nearly all actives have a fitted effect of over 55% in size
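Luminescence from the luciferase reporter, measured 30 min after ONE-Glo reagent at room temperature, was the read-out. Beforehand, 2,000 cells per well were exposed for 16 hr at 37 °C to 5-fluorouridine together with compound or vehicle.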
Starred values were filed as active, the others as inactive; ? = inconclusive; . = not tested or not shown; [ ] = dose if it differs, or a comment. The call rests on the fitted dose curve; in most records, active means well fitted curve in the direction sought with a large enough effect; inconclusive means small, poorly fitted or top-dose-only effect, or another doubt; inactive means no such curve, though single readings can be large; an effect the other way counts as inactive or inconclusive. Potency means the concentration at half of the fitted maximal effect.

SMILES	ELG1 genotoxic	Rab9 promoter act	NPC1 prom act	FLuc modulator	SMN2 splice enh	ELG1 repair inh
O=C(CSc1ccc(Cl)cc1)c1ccco1	20.4%	8.2%	-0.5%	?	12.6%	?
Cc1ccc(-c2nnc(COC(=O)c3ccco3)o2)cc1	13.2%	-2.0%	-5.5%	13.5µM*	.	16.0%
CCCCC(CC)CNC(=O)C1CCC(CNS(=O)(=O)c2cccc3nsnc23)CC1 (stereo not given)	.	.	.	1.2%	-9.4%	.
OCC1CCCN(Cc2cn(Cc3ccccc3)nc2-c2cc3ccccc3o2)C1 (stereo not given)	-5.2%	-4.3%	-6.1%	2.2%	.	-5.4%
Cc1ccc2nc(CSc3nc(C)ccc3C#N)[nH]c2c1	11.4%	0.562µM*	?	0.536µM*	2.51µM*	?
COc1ccc(C(=O)c2oc3nc(C)cc(C)c3c2N)cc1	0.5%	17.6%	0.0%	12µM*	-8.7%	?
Cc1cc(NC(=O)NC(=O)c2ccccc2F)no1	?	3.55µM*	?	?	.	?
Cc1ccccc1Cn1c(=O)n(Cc2ccco2)c(=O)c2sc3ccccc3c21	.	.	.	-18.0%	-9.6%	.
Cc1ccc(S(=O)(=O)N(C)CC(=O)Nc2ccc(C)cn2)cc1	13.3%	?	-2.1%	-17.7%	.	?
Cn1c(-c2cccc(Br)c2)cnc1NCc1cccc(F)c1	.	.	.	-7.6%	-20.5%	.
CC(C)C(=O)Nc1nc(-c2ccc3c(c2)CCN3C(=O)C2CC2)cs1	4.0%	?	?	15.1µM*	.	29.8%
Cc1cccc(NC(=O)c2nc[nH]c2C(=O)NCCCCCNC(=O)OC(C)(C)C)c1	-12.1%	-2.4%	5.2%	-17.9%	.	20.6µM*
COc1ccccc1-c1cc(C(=O)N2CCN(c3ccc(F)cc3)CC2)no1	-4.0%	-0.8%	0.8%	-16.9%	-18.1%	?
FC(F)(F)c1ccccc1/C=N/N1CCN(Cc2ccccc2)CC1	16.6%	25.2%	22.5%	19µM*	10.7%	?
Cc1ccc(NC(=O)c2cnc3ccccc3n2)cc1C	?	0.501µM*	0.199µM*	2.39µM*	.	?
CCc1cccc2c3c([nH]c12)[C@@](CC)(CC(=O)O)OCC3	.	.	.	.	2.0%[20.6 µM]	.
Cc1cccc(-n2ncc3c(NC4CCCC4)ncnc32)c1	.	.	.	3.01µM*	.	.
COc1cc(NC(=O)Cn2ncc3c([nH]c4ccc(C)cc43)c2=O)cc(OC)c1OC	.	.	.	-3.3%	.	.
COc1ccc(C(=O)Nc2cc3c4c(c2)C(C)C(=O)N4CCC3)cc1 (stereo not given)	?	19.6%	9.9%	12µM*	.	?
CCc1cccc(C)c1NC(=O)Cn1c(=O)n(-c2ccc(C)cc2)c(=O)c2c1cnn2C	.	.	.	3.9%	3.5%	.
CCN(CC)CCN(Cc1cc2cc3c(cc2[nH]c1=O)OCO3)C(=S)NCCOC	-0.2%	-3.8%	3.4%	1.2%	.	11.1%
O=C(CN1CCCc2ccccc21)N1CCc2ccccc21	0.7%	-0.3%	0.9%	-16.4%	.	-7.9%
COc1cc(C2NC(=O)NC(c3ccccc3)=C2C(C)=O)c(Br)c(Br)c1O (stereo not given)	3.4%	2.8%	1.1%	1.2%	.	-4.9%
Cc1ccc2c(CN(C)Cc3ccccc3)cc(=O)oc2c1C	10.1%	?	?	15.1µM*	.	?
COc1cc(/C=N/N2CCCCC2)cc(OC)c1O	2.5%	5.0%	0.3%	-16.8%	.	7.1%
COC(=O)c1c(NC(=S)NN2CCOCC2)sc2c1CCCC2	-3.6%	-2.6%	-1.6%	15.1µM*	.	-17.4%
COc1cc(/C=C/c2ccc(O)cc2)cc(OC)c1	.	3.16µM*	?	13.5µM*	.	.

From PubChem BioAssay
